Compound activity from PubChem BioAssay.
ssDAF12 agonist: S. stercoralis DAF-12 activation, primary screen; HEK293 ssDAF-12/GRIP1 lit1-tk-luc reporter, luminescence; % of 3 µM dafachronic acid response; activation, % at 6.8 µM; 370,000 compounds, 1% hits; AID 652126;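 active = activation above the mean over all tested compounds plus 3 SD, cut at about 0.9% in these data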;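 note: 0% = DMSO-only wells and 100% = 3 µM delta7-dafachronic acid wells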
DAX1 inh-1: inhibits human nuclear receptor DAX1. HEK293 Gal4-DAX1 luciferase reporter, luminescence. inhibition, % at 6.75 µM. 340,000 compounds, 0.99% hits. AID 504766;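 active = inhibition above the mean over all tested compounds plus 3 SD, cut at about 4.2% in these data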;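 note: 0% = DAX1-transfected cells with DMSO and 100% = empty-vector control cells with DMSO; inhibition shows as a rise in luminescence from relieved DAX1 repression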
Target sequence (P51843 207-470 limits assumed): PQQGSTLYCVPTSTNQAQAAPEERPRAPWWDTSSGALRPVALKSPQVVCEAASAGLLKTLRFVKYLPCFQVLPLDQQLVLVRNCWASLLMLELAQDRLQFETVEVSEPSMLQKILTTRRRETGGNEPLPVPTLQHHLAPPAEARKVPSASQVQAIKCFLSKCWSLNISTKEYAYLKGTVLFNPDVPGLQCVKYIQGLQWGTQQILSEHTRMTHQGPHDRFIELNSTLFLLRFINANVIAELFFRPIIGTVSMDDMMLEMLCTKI
hcDAF-12 act: H. contortus DAF-12 activation, primary screen; activation, % at 6.8 µM; AID 652067; HEK293 hcDAF-12 lit1-tk-luc reporter, luminescence; 0% DMSO, 100% Δ7-dafachronic acid; 370,000 compounds, 1.4% hits;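 active = activation above the mean of all tested compounds plus 3 SD, cut at about 5.5% in these data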;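 note: 100% = response to 3 µM Δ7-dafachronic acid high control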
DAX1 inh-2: blocks DAX1 repression of SF-1 activated StAR promoter; HEK293T StAR-luciferase reporter, SF-1/DAX-1 repression relief; inhibition, % at 6.8 µM; 370,000 compounds, 1.1% hits;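 active = inhibition above the mean over all tested compounds plus 3 SD, cut at about 3.6% in these data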;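 note: 0% = DAX-1 cells with DMSO and 100% = cells lacking DAX-1 with DMSO; higher inhibition means more luminescence from relief of DAX-1 repression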
hgDAF-12 ag: activates the H. glycines DAF-12 receptor ligand-binding domain. activation, % at 6.8 µM. AID 687014. HEK293 GAL4-hgDAF12 UAS-luciferase reporter, agonist luminescence; normalized to butyrate control. 370,000 compounds, 1.8% hits;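 active = activation above a cutoff set at the mean of all screened compounds plus 3 SD, cut at about 10% in these data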;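 note: 0% = DMSO wells and 100% = sodium butyrate wells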
SMARCA2 activ: SMARCA2 function activation, primary screen; MG213 cells, MMTV-luciferase reporter, dexamethasone, overnight; activation, % at 9.1 µM; 370,000 compounds, 1% hits; AID 652017; in the data active = activation above about 7.8%;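 note: 0% = vehicle wells and 100% = reference activator wells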
LXRb hcDAF ctr: counter-screen for hcDAF-12 agonists: agonists of human LXR-beta; HEK293 Gal4-LXR tk-luc reporter, luminescence, 24 h; normalized: DMSO 0%, positive control 100%; 3,400 tested, under 10 active; activation, % at 6.8 µM; shares compounds with hcDAF-12 act;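 active = mean percent activation of the reporter above a cutoff set as the average over tested compounds plus their standard deviation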
hcDAF12 ag: confirmation of H. contortus DAF-12 agonists; 3,400 compounds, 61% hits; shares compounds with hcDAF-12 act; HEK293 hcDAF-12 lit1-tk-luc reporter, luminescence; % of Δ7-dafachronic acid response; activation, % at 6.8 µM;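 active = mean activation across triplicate tests above the threshold derived from the earlier primary screen, cut at about 5.5% in these data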;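 note: 0% = DMSO only wells and 100% = 3 µM Δ7-dafachronic acid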
The depositor's hits bear a star; x = no result shown. This is a sample that favours compounds with a hit; in the whole collection about 4.8% have one here.

SMILES	ssDAF12 agonist	DAX1 inh-1	hcDAF-12 act	DAX1 inh-2	hgDAF-12 ag	SMARCA2 activ	LXRb hcDAF ctr	hcDAF12 ag
c1ccc2c(c1)NC1(CCCCCC1)n1c-2nc2ccccc21	-1	1	3	2	10	7	x	x
O=C(CCN1CCN(c2ccccc2)CC1)Nc1cccc(Br)c1	-1	1	6.8*	0	0	-3	0	1
C(=N\NC1=Nc2cccc3cccc1c23)/c1ccccn1	0	5.3*	8.6*	3	10	-1	1	10*
CCn1c(=O)c(C(=O)Nc2ccc(C)cc2)c(O)c2ccccc21	0	3	8.7*	1	2	3	0	5
Cc1ccc(CN2CCCCC(NC(=O)c3ccc4ccccc4c3)C2=O)cc1 (configuration not stated)	-1	x	-1	-1	5	-1	x	x
O=C(NC(=S)Nc1ncc(Br)cc1Br)c1ccccc1	1	1	8.0*	1	9	3	1	8.7*
O=C(OCc1cn(Cc2ccc(F)cc2)nn1)N1CCOCC1	-1	x	3	0	1	-1	x	x
COC(=O)[C@]12C[C@H](CC(=O)NCc3ccccc3)C(=O)N(Cc3ccco3)C1=C[C@H](COCc1ccccc1)O[C@@H]2C	0	x	0	-1	2	-2	x	x
CC(C)N1CCCCC(NC(=O)c2cccs2)C1=O (configuration not stated)	-1	x	0	0	2	0	x	x
Cc1ccn2cc(-c3cnoc3C)nc2c1	0	2	0	1	5	2	x	x
S=C(c1ccc(-c2cc(Cl)ccc2Cl)o1)N1CCOCC1	-1	1	-2	0	1	-4	x	x
CCOc1ccc(NC(=O)c2cccc3ccccc23)cc1	-2	-1	-1	-1	10	1	x	x
COc1ccc(/C=N\n2nnc3ccccc32)cc1	0.9*	-4	9.1*	4.2*	8	7	1	7.7*
CCC[C@H]1[C@@H](N(C)CC2CCCCC2)CC[C@@]23CCCN2C(=O)CCC[C@@H]13	-1	x	0	x	-2	x	x	x
Nn1c(-c2cccs2)nc2sc3c(c2c1=O)CCCC3	2.0*	4	21*	1	12*	0	1	11*
Cc1cc(N)n(-c2ccc(C)c(C)c2)n1	0	1	7.1*	1	8	3	0	5
Cc1ccc2nc(-c3ccc(N)cc3)sc2c1	1.6*	x	11*	4.2*	9	3	2	13*
Cc1ccccc1CN1CCCCC(NC(=O)Nc2ccccc2-c2ccccc2)C1=O (configuration not stated)	-2	x	-3	-1	-1	-4	x	x
O=c1oc2ccccc2cc1-c1nc2ccccc2o1	1.0*	2	8.8*	3	9	1	1	6.3*
COC(=O)c1ccccc1NC(=O)CN(c1c(C)cccc1C)S(C)(=O)=O	1.0*	-1	18*	1	11*	8	0	0
COc1ccc(/C=C2\CCc3ccccc3C2=O)cc1O	1	-2	8.5*	0	6	1	1	6.9*
COc1ccc(Oc2cccc3c2S(=O)(=O)N(C2CC2)C[C@@H](COCc2ccccc2)O3)cc1	-2	x	-2	-1	-2	-3	x	x
CCOC(=O)[C@@]12CN(C(=O)OC(C)(C)C)CC=C1N(Cc1ccc(OC)cc1)C(=O)[C@H]2CC(=O)N1CCCCC1	-1	x	-3	0	-3	-3	x	x
Cc1[nH]c2ccccc2c1CC(=O)Nc1ccc(Nc2cccnc2)c(-c2cc(F)cc(F)c2)c1	0	x	0	-1	-5	-3	x	x
COc1ccc(Cl)cc1NC(=O)COC(C)=O	-2	0	-1	0	0	-3	x	x
SMILES	ssDAF12 agonist	DAX1 inh-1	hcDAF-12 act	DAX1 inh-2	hgDAF-12 ag	SMARCA2 activ	LXRb hcDAF ctr	hcDAF12 ag
CC(C)(C)OC(=O)n1ccc2ccc(-c3ccc4cc[nH]c4c3)cc21	-1	x	-3	0	10	2	x	x
Oc1ccc(/C=N/Nc2ncc(Cl)cc2Cl)cc1	-1	-1	-1	0	3	5	x	x
O=C(Nc1ccc(Cl)cc1)OC1CCC12CCC(c1ccccc1)CC2 (configuration not stated)	-2	x	-2	-2	0	-2	x	x
O=C(O)c1cc(N/N=C/c2c[nH]c3ccccc23)ccc1Cl	3.2*	2	8.6*	0	2	5	0	10*
O=C1C(C=Nc2ccccc2)=C(O)c2ccccc21	1.8*	-1	16*	4.5*	13*	5	2	11*
NS(=O)(=O)c1ccc(N2N=C(c3ccccc3)CC2c2ccccc2)cc1 (configuration not stated)	-1	0	-1	-1	3	-1	x	x
O=C(Cc1ccc2c(c1)OCO2)N1CCC(n2nc(-c3ccccc3)oc2=O)CC1	-2	x	-4	x	-3	x	x	x
COC(=O)[C@]12C[C@H](CC(=O)NCCc3ccccc3OC)C(=O)N(Cc3ccc(Cl)cc3Cl)C1=C[C@H](COCc1ccccc1)O[C@@H]2C	-2	x	-4	-3	0	-6	x	x
CCOC(=O)C(C(=O)OCC)C(Nc1cccc(Br)c1)c1ccccc1 (configuration not stated)	-2	-3	-1	-1	-1	-1	x	x
O=C(Cc1ccccc1)NCCc1c[nH]c2ccccc12	-1	0	1	0	-2	0	x	x
Cc1ccc(C(=O)N2CCC[C@@H]2C(=O)N2CCC[C@@H]2C(=O)NCc2ccccc2)cc1	-1	x	0	0	1	-2	x	x
C=CCn1c(C)nnc1SCC(=O)Nc1nc(C)c(C(=O)N(C)C)s1	-1	2	7.3*	0	3	-1	0	1
CCCCN(C(=O)CSc1cc(C)c2ccccc2n1)c1c(N)n(Cc2ccccc2)c(=O)[nH]c1=O	-2	2	1	0	2	-3	x	x
Cc1noc(C(=O)Nc2cc(Cl)ccc2O)c1Cl	0	0	7.4*	0	0	0	0	5
Cc1ccc(C(=O)Nc2ccccc2C(=O)NC(CC(=O)O)C(=O)O)cc1 (configuration not stated)	1	0	7.0*	1	7	-3	0	3
Cc1ccc(-c2nn(-c3ccccc3)cc2/C=N/NC(=O)c2ccc(Br)o2)cc1	-1	1	3	1	1	0	x	x
